Experiment [1] can be described thus: inhibitors of TNFa-induced NFkB p65 translocation, primary screen, imaging, HUVEC, MLSMR starter and 10KST1 sets (AID 438;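 active = inhibition above 20% together with a positive visual image hit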;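 note: compound added about 3h40 before a 20 min TNFalpha stimulation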;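 for inhibition: signal is the nuclear over cytoplasmic p65 intensity ratio per well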). Conditions: HUVEC TNFa-induced p65 nuclear translocation; cell count: measured here: nuclei count (cytotoxicity indicator), at 2.08 µM; inhibition: at 2 µM, stronger effect = higher value, 0% TNFa-plus-vehicle, 100% no-TNFa wells.
Experiment [2] is described as follows: inhibitors of mutant huntingtin aggregation, primary screen, imaging, exon1htt(103Q)mCFP cells, high-content imaging (AID 483;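 active = visual image review flags a hit and inhibition of aggregation exceeds 20%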;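 note: compound exposure lasted 3 days before fixation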;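 for nuclei count: percent of the per-plate median nuclei count of sample wells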). Conditions: exon1htt(103Q)mCFP cell line, aggregate imaging, at 2 µM; inhibition of aggregation: stronger effect = higher value; nuclei count: measured here: cell count, toxicity.
Experiment [3] in a line: inhibitors of E-selectin induction by TNFa, primary screen, imaging, HUVEC, immunofluorescence, MLSMR starter and 10KST1 sets (AID 487;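 active = visually confirmed hit in the image check and inhibition above 20%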;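 for inhibition: signal is fraction of cell area covered by stained E-selectin grains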;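 for nuclei count: 100% = median nuclei count of all wells on the same plate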). Conditions: HUVEC TNFalpha-induced E-selectin immunofluorescence imaging, at 2 µM; inhibition: stronger effect = higher value; nuclei count: measured here: cell number, toxicity.
The target of experiment [4] is Voltage-gated potassium channel subunit beta-2 (Rattus norvegicus) (UniProt P62483). Description: KvBeta enzyme negative modulators, primary screen, biochemical, NADPH fluorescence (AID 622;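 active = fluorescence slope higher than the sample average by over 3 SD, cut at about -0.22 in these data, passing the limit was not always enough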;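 note: slope of raw intensity against log time taken from 70 to 1610 s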). Conditions: recombinant KvBeta, 4-cyanobenzaldehyde reduction, at 10 µM, stronger effect = higher value.
Voltage-gated potassium channel subunit beta-2 (Rattus norvegicus), sequence (P62483 whole entry, looked up): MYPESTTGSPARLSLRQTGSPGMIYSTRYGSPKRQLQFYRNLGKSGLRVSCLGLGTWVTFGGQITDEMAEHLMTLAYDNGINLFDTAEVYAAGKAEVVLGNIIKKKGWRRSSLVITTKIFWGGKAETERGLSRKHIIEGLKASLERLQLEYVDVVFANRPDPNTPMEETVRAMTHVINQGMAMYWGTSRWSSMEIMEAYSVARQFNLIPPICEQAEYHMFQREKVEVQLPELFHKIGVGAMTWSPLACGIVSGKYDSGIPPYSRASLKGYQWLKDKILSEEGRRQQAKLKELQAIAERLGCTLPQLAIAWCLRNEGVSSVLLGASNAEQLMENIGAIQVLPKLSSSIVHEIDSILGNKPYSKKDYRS
Experiment [5] shares this target. Description: KvBeta positive modulators, primary screen, biochemical, NADPH fluorescence (AID 623;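 active = NADPH fluorescence slope more negative than the mean of all samples by about 3 SD, 99.7% confidence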;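 note: fluorescence intensity change per second fitted from 20 to 320 s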). Conditions: Recombinant KvBeta, NADPH fluorescence decrease slope, 10 min; at 10 µM; stronger effect = lower value.
Experiment [6] has as its target Alpha-2C adrenergic receptor (Homo sapiens) (UniProt P18825). Description: modulators of alpha2C/GIRK thallium flux, primary screen, cell-based, HEK293 alpha2C/GIRK1/2 (AID 624;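 active = fluorescence slope after compound addition differing from the mean of all screened samples at 99.7% confidence, in either direction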;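 note: slope of fluorescence ratio to pre-addition baseline per second over 15 to 24 s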). To be noted: thallium flux BTC fluorescence, at 10 µM, actives lie on both sides.
Experiment [7] is described as follows: inhibitors of Sendai virus-induced IRF3 signaling, primary screen, TLR/RLR signaling modifier project, cell-based, Sendai virus stimulus, luciferase, 10K MLSCN set (AID 602276).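 Note: firefly luciferase from ISG56 promoter only with Renilla not read in this screen; 0% = Sendai virus plus DMSO and 100% = medium plus DMSO without virus.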 Conditions: HEK293 RL24 IRF3 luciferase reporter, at 10 µM, stronger effect = higher value.
A short description of experiment [8]: inhibitors of poly I:C-induced TLR3 signaling, primary screen, cell-based, poly I:C stimulus, luciferase, 10K MLSCN set (AID 602277;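 active = inhibition of the reporter signal at or above 50%; inactive = inhibition below 50%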). Conditions: HEK293-TLR3 RL24 IRF3 luciferase reporter, at 10 µM, stronger effect = higher value.

SMILES strings stand for the structures. The source made the active and inactive calls.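 Rule for the calls, unless noted: active = inhibition at or above 50% at 10 µM; inactive = inhibition below 50%.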

What is called inhibition is the drop in the measured response relative to a control, in per cent.

Alpha-2C adrenergic receptor (Homo sapiens), sequence (P18825 whole entry, looked up): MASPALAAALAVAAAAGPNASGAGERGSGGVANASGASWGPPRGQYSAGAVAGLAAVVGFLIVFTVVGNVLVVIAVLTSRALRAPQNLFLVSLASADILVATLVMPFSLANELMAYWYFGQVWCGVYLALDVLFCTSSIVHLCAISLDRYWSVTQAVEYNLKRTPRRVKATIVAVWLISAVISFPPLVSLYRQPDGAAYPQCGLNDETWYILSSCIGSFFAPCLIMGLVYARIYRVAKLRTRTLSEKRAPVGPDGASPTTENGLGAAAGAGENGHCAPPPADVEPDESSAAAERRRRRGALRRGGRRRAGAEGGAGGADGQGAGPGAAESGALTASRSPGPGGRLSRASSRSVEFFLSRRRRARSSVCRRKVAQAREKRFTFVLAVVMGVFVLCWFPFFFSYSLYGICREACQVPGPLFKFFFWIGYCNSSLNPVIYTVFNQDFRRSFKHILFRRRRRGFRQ

In the case of `CC1(C)COCN1S(=O)(=O)c1ccc(C(=O)Nc2nnc(-c3ccc(Cl)s3)o2)cc1`, the cell count in experiment [1] was 440. Further, the inhibition in experiment [1] is 10.8% (inactive); in experiment [3] it was -26.4% (inactive); in experiment [7] it was 49.1% (inactive); in experiment [8], 36.9% (inactive). The inhibition of aggregation in experiment [2] was -2.8% (inactive). The nuclei count in experiment [2] is 98.3%; in experiment [3], 93.8%. Moreover, the fluorescence slope in experiment [4] was -0.545 (inactive). The NADPH fluorescence slope in experiment [5] was 1.8e-05 (inactive). In addition, the slope in experiment [6] is 0.00616 (inactive).
Turning to `CCn1c(SCC(=O)Nc2cc(NC(C)=O)ccc2OC)nnc1-c1ccccn1`, the cell count in experiment [1] came out at 630. In addition, the inhibition in experiment [1] is 6.5% (inactive); in experiment [3], 51.6% (inactive); in experiment [7], 10.3% (inactive); in experiment [8], 8.37% (inactive). The inhibition of aggregation in experiment [2] was 3.4% (inactive). In addition, the results for the nuclei count in experiment [2] and in experiment [3] were 89.9% and 92.7%, respectively. Moreover, the fluorescence slope in experiment [4] is -0.541 (inactive). The NADPH fluorescence slope in experiment [5] was 1.5e-05 (inactive). In addition, in experiment [6], the slope is 0.00559 (inactive).
For the compound `O=S(=O)(NCc1cn2ccsc2n1)c1ccc2c(c1)OCCO2`, the cell count in experiment [1] was determined as 600. Besides, the inhibition in experiment [1] is 8.2% (inactive); in experiment [3], 51.6% (inactive); in experiment [7] it was 5.63% (inactive); in experiment [8], 11.2% (inactive). Also, the inhibition of aggregation in experiment [2] was -3.9% (inactive). Besides, the nuclei count came out at 71% in experiment [2] and 72.2% in experiment [3]. Besides, the fluorescence slope in experiment [4] is -0.502 (inactive). For the same compound, the NADPH fluorescence slope in experiment [5] was -3.9e-05 (inactive). In addition, in experiment [6], the slope was 0.00564 (inactive).
Consider `Cc1ccc(S(=O)(=O)N2CCCC2C(=O)OCc2nc3ccccc3s2)cc1` (centres undefined), for which, in experiment [1], the cell count was 459. Moreover, the inhibition was -1.1% (inactive) in experiment [1], -89% (inactive) in experiment [3], 8.31% (inactive) in experiment [7] and 25.2% (inactive) in experiment [8]. The inhibition of aggregation in experiment [2] is 4.3% (inactive). The nuclei count in experiment [2] turned out to be 116%; in experiment [3], 110%. The fluorescence slope in experiment [4] was -0.519 (inactive). In experiment [5], the NADPH fluorescence slope is -5.7e-05 (inactive). Besides, in experiment [6], the slope was 0.00533 (inactive).
With `O=C(Nc1cccnc1)c1ccc2c(c1)C(=O)N(Cc1cccnc1)C2=O`, the cell count in experiment [1] was 386. In addition, the inhibition in experiment [1] is 1.4% (inactive); in experiment [3] it was -26.9% (inactive); in experiment [7], 5.57% (inactive); in experiment [8], 11.9% (inactive). The inhibition of aggregation in experiment [2] is 9% (inactive). Also, the values for the nuclei count in experiment [2] and in experiment [3] were 105% and 99.7%, respectively. Further, in experiment [4], the fluorescence slope was -0.615 (inactive). Moreover, in experiment [5], the NADPH fluorescence slope was -1.2e-05 (inactive). In addition, the slope in experiment [6] was 0.00348 (inactive).
In the case of `Cc1ccc2cc(CN(CCN3CCCC3)C(=O)Nc3ccc(F)cc3)c(=O)[nH]c2c1C`, the cell count in experiment [1] was found to be 540. The inhibition in experiment [1] is -29.6% (inactive); in experiment [3], -47.4% (inactive); in experiment [7], 3.48% (inactive); in experiment [8] it was 16.1% (inactive). Moreover, in experiment [2], the inhibition of aggregation is -45.2% (inactive). Also, the nuclei count in experiment [2] amounted to 109%; in experiment [3], 111%. The fluorescence slope in experiment [4] is -0.587 (inactive). The NADPH fluorescence slope in experiment [5] is 2.1e-05 (inactive). Also, the slope in experiment [6] was 0.00603 (inactive).
As for `CN(C)CCCn1c(N)c(C#N)c2nc(C#N)c(C#N)nc21`, the cell count in experiment [1] stood at 735. In addition, the inhibition in experiment [1] was -14.6% (inactive); in experiment [3], -55.1% (inactive); in experiment [7], 48.9% (inactive); in experiment [8], 79.3% (active). In addition, the inhibition of aggregation in experiment [2] was 0% (inactive). Further, the nuclei count worked out at 128% in experiment [2] and 106% in experiment [3]. Also, the fluorescence slope in experiment [4] was -0.0856 (active). Moreover, the NADPH fluorescence slope in experiment [5] is -1.8e-05 (inactive). The slope in experiment [6] is 0.00617 (inactive).
Consider `CCC(=O)N1CCc2cc(S(=O)(=O)CCC(=O)Nc3ccc(F)c(F)c3)ccc21`, for which the cell count in experiment [1] worked out at 571. Also, the inhibition in experiment [1] was 5.2% (inactive); in experiment [3] it was -68.8% (inactive); in experiment [7], -11.6% (inactive); in experiment [8], -3.44% (inactive). For the same compound, the inhibition of aggregation in experiment [2] was 6.1% (inactive). For the same compound, the results for the nuclei count in experiment [2] and in experiment [3] were 96% and 111%, respectively. In addition, in experiment [4], the fluorescence slope was -0.423 (inactive). Further, in experiment [5], the NADPH fluorescence slope was -1.2e-05 (inactive). Further, in experiment [6], the slope was 0.00293 (inactive).
In the case of `Cc1ccccc1N1OC2C(=O)N(c3ccc(F)cc3)C(=O)C2C1c1ccccn1` (centres undefined), the cell count in experiment [1] was found to be 680. The inhibition was -3.5% (inactive) in experiment [1], -36.7% (inactive) in experiment [3], 10.4% (inactive) in experiment [7] and 21.1% (inactive) in experiment [8]. In experiment [2], the inhibition of aggregation was -5.9% (inactive). Further, the nuclei count in experiment [2] stood at 96.3%; in experiment [3] it was 152%. Moreover, in experiment [4], the fluorescence slope is -0.607 (inactive). In addition, in experiment [5], the NADPH fluorescence slope was -1.4e-05 (inactive). The slope in experiment [6] was 0.00636 (inactive).
Take `CCOc1ccc(NC(=O)c2ccccc2O)cc1`: the cell count in experiment [1] worked out at 558. The inhibition in experiment [1] was -1.7% (inactive); in experiment [3] it was -114% (inactive); in experiment [7] it was -59.1% (inactive); in experiment [8] it was -110% (inactive). The inhibition of aggregation in experiment [2] is 9.7% (inactive). Also, the results for the nuclei count in experiment [2] and in experiment [3] were 71.8% and 96.2%, respectively. Besides, the fluorescence slope in experiment [4] is -0.622 (inactive). In experiment [5], the NADPH fluorescence slope was -2e-05 (inactive). In addition, the slope in experiment [6] was 0.00439 (inactive).
Turning to `CCCNc1nc(N2CCOCC2)nc(N2CCOCC2)n1`, in experiment [1], the cell count came to 193. The inhibition in experiment [1] was -17.4% (inactive); in experiment [3] it was 3.6% (inactive); in experiment [7] it was -9.95% (inactive); in experiment [8], 18.9% (inactive). Besides, the inhibition of aggregation in experiment [2] is 23.8% (inactive). The nuclei count was 92.2% in experiment [2] and 91.7% in experiment [3]. For the same compound, the fluorescence slope in experiment [4] is -0.498 (inactive). Moreover, in experiment [5], the NADPH fluorescence slope was -2.3e-05 (inactive). In addition, in experiment [6], the slope is 0.00617 (inactive).
As for `CCCCP(=O)(CCCC)Cc1ccccc1O`, in experiment [1], the cell count is 363. In addition, the inhibition in experiment [1] is -1.6% (inactive); in experiment [3], -39.4% (inactive); in experiment [7] it was -4.65% (inactive); in experiment [8], 9.82% (inactive). The inhibition of aggregation in experiment [2] is 0.1% (inactive). Moreover, the nuclei count in experiment [2] was found to be 91.9%; in experiment [3], 97.4%. In experiment [4], the fluorescence slope was -0.474 (inactive). Also, the NADPH fluorescence slope in experiment [5] was -0.000131 (inactive). The slope in experiment [6] is 0.00605 (inactive).
For the compound `CCc1c(C(=O)N2CCOCC2)csc1C`, in experiment [1], the cell count came out at 295. For the same compound, the inhibition in experiment [1] was -3.7% (inactive); in experiment [3] it was -4.5% (inactive); in experiment [7], -0.247% (inactive); in experiment [8], -13.5% (inactive). Also, the inhibition of aggregation in experiment [2] is -15% (inactive). The nuclei count in experiment [2] and in experiment [3] was 104% each time. For the same compound, in experiment [4], the fluorescence slope was -0.409 (inactive). Further, in experiment [5], the NADPH fluorescence slope was -7.3e-05 (inactive). Also, the slope in experiment [6] is 0.00413 (inactive).
Take `O=C(NCc1cccs1)c1cc2c(s1)CCCC2`: the cell count in experiment [1] worked out at 377. The inhibition in experiment [1] was -16.3% (inactive); in experiment [3], -21.4% (inactive); in experiment [7], -44.6% (inactive); in experiment [8], -105% (inactive). Besides, the inhibition of aggregation in experiment [2] is 5.1% (inactive). The nuclei count in experiment [2] was found to be 89.1%; in experiment [3], 126%. Besides, the fluorescence slope in experiment [4] was -0.479 (inactive). The NADPH fluorescence slope in experiment [5] was 6e-05 (inactive). In experiment [6], the slope is 0.0052 (inactive).
